In PubChem BioAssay AID1986 (Sanford-Burnham Center for Chemical Genomics, 2009):
Where “and” joins values, the source holds several entries; their conditions need not be identical. Equal entries are not always repeated. In all, about 290,000 compounds went through this assay and about 890 (0.31%) were called active. No stated cut-off is given here; in the data, active means inhibition mostly above about 52% (no sharp cut-off); inactive means mostly below about 76%. The entries come from a sample that favours actives as a whole.

Experiment: inhibitors of HIV fusion peptide binding, primary screen, biochemical, uHTS, fluorescence dequenching (AID 1986)
Settings: cell-free peptide binding, 30 min, stronger effect = higher value
[1] = measured here: repeat confirmation average inhibition, at 18.6 µM

O=C1NC(=S)S/C1=C\c1cc2ccccc2nc1N1CCCCC1
inhibition (at 20 µM): 63.6% (inactive)
inhibition [1]: 28.2%

O=C(CS(=O)(=O)Cc1ccccc1)N1CCN(c2cccc(C(F)(F)F)c2)CC1
inhibition (at 20 µM): 4.6% (inactive)

O=C(O)c1cc(-c2ccco2)nn1-c1cccc(Cl)c1
inhibition (at 20 µM): 74.3% (active)

CCOC(=O)CC1C(=O)NCCN1c1nc2ccc(C)cn2c(=O)c1/C=C1\SC(=S)N(CC(C)C)C1=O (configuration not stated)
inhibition (at 20 µM): 109% (active)
inhibition [1]: 147%

Cc1cccc2c(N=O)c(O)[nH]c12
inhibition (at 20 µM): 17.9% (inactive)

COc1ccc(C=C(c2nc3ccccc3s2)c2nc3ccccc3s2)cc1O
inhibition (at 20 µM): 57.6% (active)

CC1CCC2(CC1)NC(=O)N(Cc1cc(=O)n3ccsc3n1)C2=O (configuration not stated)
inhibition (at 20 µM): -0.3% (inactive)

COC1OC(COC(=O)c2ccccc2)C(OC(=O)c2ccccc2)C1OC(=O)c1ccccc1 (configuration not stated)
inhibition (at 20 µM): -0.6% (inactive)

COc1ccc(/C=C2\C(=O)NCC(=O)N2C)cc1
inhibition (at 20 µM): -3.1% (inactive)

COc1cccc(/C=N/n2c(C3CCCCC3)n[nH]c2=S)c1
inhibition (at 20 µM): 0.5% (inactive)

COc1cc(NC(=O)C2CC(=O)NC3=C2C(=O)CCC3)c(OC)cc1Cl (configuration not stated)
inhibition (at 20 µM): -1.9% (inactive)

O=C(N/N=C/c1cc([N+](=O)[O-])ccc1O)C(O)(c1ccccc1)c1ccccc1
inhibition (at 20 µM): 15.6% (inactive)

O=C1OC(c2ccc(F)cc2)=C/C1=C\c1ccc([N+](=O)[O-])o1
inhibition (at 20 µM): 77.6% (active)

O=c1c(-c2nc3ccccc3o2)c2oc3ccccc3n2c2ccccc12
inhibition (at 20 µM): -2.3% (inactive)

CC1C/C(=C/c2ccncc2)C(=O)/C(=C/c2ccncc2)C1 (configuration not stated)
inhibition (at 20 µM): 1.9% (inactive)

Clc1ccc(Cn2cc(/C=N/n3cnnc3)c3ccccc32)c(Cl)c1
inhibition (at 20 µM): -3% (inactive)

CCOC(=O)C(C)c1nc2ccccc2[nH]c1=O (configuration not stated)
inhibition (at 20 µM): -0.4% (inactive)

N#CC1=C(N)n2c(s/c(=C\c3ccco3)c2=O)=C(C#N)C1c1ccco1 (configuration not stated)
inhibition (at 20 µM): 26% (inactive)

NCCCNc1ccc([N+](=O)[O-])cc1C(F)(F)F
inhibition (at 20 µM): 0.6% (inactive)

Cc1cccc2c(N=Nc3ccccc3)c(O)[nH]c12
inhibition (at 20 µM): 52.7% (active)
inhibition [1]: 60.4%

CCCn1nc([N+](=O)[O-])c(C(C#N)c2nc3ccccc3o2)c(Cl)c1=O (configuration not stated)
inhibition (at 20 µM): 51.5% (active)

Cc1ccc(C)c(N2C(=N)S/C(=C\c3ccc(-c4ccccc4C(=O)O)o3)C2=O)c1
inhibition (at 20 µM): 52.1% (inactive)
inhibition [1]: 18.9%

Cc1ccc(OCc2cc(C(=O)N(C)CC3CCOCC3)no2)cc1C
inhibition (at 20 µM): -2% (inactive)

Cn1c(=O)c2cc(S(=O)(=O)NCCC(=O)NC3CCCCCC3)ccc2n(C)c1=O
inhibition (at 20 µM): -0.8% (inactive)

CC(/C=C1\SC(=S)N(NC(=O)c2ccc(C)cc2)C1=O)=C\c1ccccc1
inhibition (at 20 µM): 6.4% (inactive)

COc1cccc(C=N[C@@H](CO)[C@@H](O)c2ccc([N+](=O)[O-])cc2)c1O
inhibition (at 20 µM): -1% (inactive)

O=c1[nH]c2ccccc2nc1/C=C(\O)c1cccs1
inhibition (at 20 µM): 66.1% (active)

CCn1c(SCC(=O)Nc2cc(C)on2)nnc1-c1ccc(S(=O)(=O)N2CCN(C)CC2)cc1
inhibition (at 20 µM): -2.9% (inactive)

CN1CC=C2C(C#N)=C(N)C(C#N)(C#N)C(CCc3ccccc3)C2C1 (configuration not stated)
inhibition (at 20 µM): 64.6% (inactive)
inhibition [1]: 14.6%

C[n+]1cc(C(=O)N2CCCCC2)ccc1/C=C/c1c[nH]c2ccccc12
inhibition (at 20 µM): 148% (inactive)

O=C(NCc1ccccc1)NC(=O)c1ccc(Cl)cc1
inhibition (at 20 µM): 2.8% (inactive)

Cc1ccc(S(=O)(=O)/N=C2/NC(=O)/C(=C\c3ccco3)S2)cc1
inhibition (at 20 µM): -3.4% (inactive)

Cc1cc(C)c(C)c(N=Nc2nc3ccccc3n2C)c1C
inhibition (at 20 µM): -5.2% (inactive)

CC(C)COc1ccc(S(=O)(=O)n2cc(F)c(=O)[nH]c2=O)cc1
inhibition (at 20 µM): 2.9% (inactive)

Cc1ccc(S(=O)(=O)NC(=O)c2ccc(-c3ccc(C)c4ccccc34)o2)cc1
inhibition (at 20 µM): 23.3% (inactive)

Oc1sc(C=Nc2ccc(F)cc2)c2ccccc12
inhibition (at 20 µM): 55% (inactive)
inhibition [1]: 23%

N#C/C(=C/c1ccc(N2CCCCCC2)o1)c1cccc(F)c1
inhibition (at 20 µM): 3.6% (inactive)

Cc1ccc(C2C3CSCC=C3C(C#N)=C(N)C2(C#N)C#N)cc1 (configuration not stated)
inhibition (at 20 µM): 22.2% (inactive)

O=C1NC(=Nc2ccc(O)cc2)S/C1=C\C=C\c1ccco1
inhibition (at 20 µM): 41.3% (inactive)

COc1ccc(/C=c2\s/c(=C/C(=O)c3ccc(C)cc3)[nH]c2=O)c(OC)c1
inhibition (at 20 µM): 47.8% (inactive)

CCOC(=O)c1cnc2c(N=Nc3ccccc3)c(N)nn2c1N
inhibition (at 20 µM): -0.1% (inactive)

O=C(O)c1ccc(Cl)cc1Nc1nc2cc(Cl)ccc2o1
inhibition (at 20 µM): 67.6% (active)

O=C(Nc1cccc(C(F)(F)F)c1)/C(=C/c1ccco1)NC(=O)c1cccs1
inhibition (at 20 µM): 15.1% (inactive)

Cc1ccc(CN2CCC(n3nccc3NC(=O)C3CCOC3)CC2)cc1C (configuration not stated)
inhibition (at 20 µM): -0.8% (inactive)

CC1CCc2c(sc(Nc3nc4c(F)cccc4s3)c2C(N)=O)C1 (configuration not stated)
inhibition (at 20 µM): 58.8% (active)

N/C(=N\NC(=O)c1cccs1)c1cc2cc(Cl)ccc2oc1=O
inhibition (at 20 µM): 2.7% (inactive)

COc1cc(-c2cc(=O)c3ccccc3o2)ccc1O
inhibition (at 20 µM): -1.9% (inactive)

CCOc1ccc(N(C(=O)c2snc(C(N)=O)c2N)C(CC)C(=O)NC2CCCC2)cc1 (configuration not stated)
inhibition (at 20 µM): 1.8% (inactive)

CCOc1cc(/C=C2/C(=O)ON=C2C)ccc1O
inhibition (at 20 µM): 33.7% (inactive)

Cc1cc(C)c(S(=O)(=O)/N=C2\C=C(NS(=O)(=O)c3ccccc3)C(=O)c3ccccc32)c(C)c1
inhibition (at 20 µM): 68.3% (inactive)
inhibition [1]: 42.3%

COc1ccc(Br)cc1C(=O)Nc1ccc(N2CCCC2)cc1
inhibition (at 20 µM): -1.9% (inactive)

CCCCNC(=O)Nc1nnc(SCC(=O)OCC)s1
inhibition (at 20 µM): -2.1% (inactive)

CCOc1cc2c(cc1/C=C/C(=O)O)OC(C)C2 (configuration not stated)
inhibition (at 20 µM): -2.8% (inactive)

O=C(c1ccco1)N1CCN(c2ccc([N+](=O)[O-])c(N3CCOCC3)c2)CC1
inhibition (at 20 µM): 0.8% (inactive)

CC1=C(C#N)c2nc(N)c(C#N)c(C)c2/C1=C\c1ccc(-c2ccccc2C(=O)O)o1
inhibition (at 20 µM): 56.8% (active)

O=C1/C(=C/c2ccco2)Oc2c1ccc(O)c2CN1CCCCC1
inhibition (at 20 µM): 58.1% (active)

C#CCN1C(=O)S/C(=C\c2ccc(-c3ccc(Cl)c(C(=O)O)c3)o2)C1=O
inhibition (at 20 µM): 18.9% (inactive)

O=c1[nH]c(-[n+]2ccccc2)c(/C=N/NC([S-])=Nc2ccccc2)s1
inhibition (at 20 µM): 97.7% (inactive)
inhibition [1]: 27.6%

COc1ccc(Nc2nc3ccccc3nc2NS(=O)(=O)c2cccs2)c(OC)c1
inhibition (at 20 µM): 51.5% (active)
inhibition [1]: 64.5%

N#Cc1c(-c2ccco2)cc(-c2ccccc2)[nH]c1=O
inhibition (at 20 µM): 50.8% (inactive)
inhibition [1]: 12.4%

COC(=O)CCc1nc2cc(Cl)ccc2n(Cc2ccccc2)c1=O
inhibition (at 20 µM): 0% (inactive)

CCCN1C(=O)/C(=C/c2ccc(N3CCCC3)c(C)c2)NC1=S
inhibition (at 20 µM): 125% (inactive)

O=C(/C=C/c1ccccc1)Nc1cccnc1Cl
inhibition (at 20 µM): -1.1% (inactive)

CCOC(=O)c1nc2sc3c(c2c(=O)[nH]1)CCCC3
inhibition (at 20 µM): 0.4% (inactive) and 2.4% (inactive)

Cc1nnc(SCC(=O)N2CCN(c3ccccc3)CC2)n(N)c1=O
inhibition (at 20 µM): 0.4% (inactive)

O=[N+]([O-])c1cc(/C=N\Nc2nc(-c3ccccc3)cs2)ccc1O
inhibition (at 20 µM): 33.1% (inactive)

CCN(CC)C(=O)Cn1c(C)c(/C=C/c2cc[n+](C)cc2)c2ccccc21
inhibition (at 20 µM): 115% (active)
inhibition [1]: 54.5%

COc1ccccc1N1C(=O)C2C(C(=O)c3ccccc3)=NN(c3ccc(Br)cc3)C2C1=O (configuration not stated)
inhibition (at 20 µM): 54.9% (active)
inhibition [1]: 55%

Cc1oc2cc3oc(=O)cc(C)c3cc2c1C
inhibition (at 20 µM): 1% (inactive)

CCCC(=O)NC(Nc1ccc(S(=O)(=O)Nc2cc(C)on2)cc1)(C(=O)OCC)C(F)(F)F (configuration not stated)
inhibition (at 20 µM): -1.8% (inactive)

Cc1ccc(NC(=O)c2cc(S(=O)(=O)N3CCOCC3)cn2C)cc1Cl
inhibition (at 20 µM): -0.7% (inactive)

CC1=CC2=NC(=O)/C(=C\c3ccc(-c4ccc(Cl)cc4)o3)C(=N)N2O1
inhibition (at 20 µM): 13.2% (inactive)

CCCCCCNc1cc2n(c(=O)n1)CCc1cc(OC)c(OC)cc1-2
inhibition (at 20 µM): -3.2% (inactive)

O=C(CC1Sc2ccccc2NC1=O)NCc1cccc(Cl)c1 (configuration not stated)
inhibition (at 20 µM): 1% (inactive)

Cc1ccc(S(=O)(=O)/N=C2/NC(=O)/C(=C/c3ccccc3)S2)cc1
inhibition (at 20 µM): 59.7% (inactive)
inhibition [1]: 46.5%

COc1ccc(OC)c(C2Nc3c(Cl)ccc(C(=O)O)c3C3C=CCC32)c1 (configuration not stated)
inhibition (at 20 µM): 38.2% (inactive)

COc1ccc(C)cc1S(=O)(=O)N1CCN(c2ccccc2)CC1
inhibition (at 20 µM): -0.9% (inactive)

CCOC(=O)/C(=N\Nc1cccc(C(F)(F)F)c1)N1CCOCC1
inhibition (at 20 µM): -4.2% (inactive)

CN(c1ccc(C(=O)N2CCCCC2)cc1)S(=O)(=O)c1cccs1
inhibition (at 20 µM): 0.7% (inactive)

O=C(OCC1O[C@@H](OC(=O)c2cc(O)c(O)c(O)c2)[C@@H](OC(=O)c2cc(O)c(O)c(O)c2)[C@@H](OC(=O)c2cc(O)c(O)c(O)c2)[C@@H]1OC(=O)c1cc(O)c(O)c(O)c1)c1cc(O)c(O)c(O)c1 (some centres not stated)
inhibition (at 20 µM): 56% (active)

Cn1c(=O)c2cc(S(=O)(=O)NCCC(=O)NC3CCCCCCC3)ccc2n(C)c1=O
inhibition (at 20 µM): 70.9% (active)

CCN(CC)c1nc2n(c(=O)n1)CCN2CC
inhibition (at 20 µM): 2.4% (inactive)

CCOC(=O)C(NC(=O)CC)(Nc1ccc(S(=O)(=O)Nc2cc(C)on2)cc1)C(F)(F)F (configuration not stated)
inhibition (at 20 µM): 59.8% (active)

O=S(=O)(NCc1ccccc1F)NCc1ccccc1F
inhibition (at 20 µM): -1.9% (inactive)

Cc1ccc(Cl)cc1N1CCN(S(=O)(=O)c2ccc3c(c2)NC(=O)C(C)C(=O)N3)CC1 (configuration not stated)
inhibition (at 20 µM): 1.3% (inactive)

CCOc1cc(-c2nc(-c3ccncc3)no2)cc(OCC)c1OCC
inhibition (at 20 µM): 0.5% (inactive)

Cc1ccc(/C=C/C2=Cc3c(sc(NC(=O)CSc4n[nH]c(N)n4)c3C#N)C(C)(C)C2)o1
inhibition (at 20 µM): 149% (inactive)

COc1cc(/C=C2/C(=O)NN(c3ccc(Cl)cc3)C2=O)cc(OC)c1O
inhibition (at 20 µM): 93.4% (active)
inhibition [1]: 53.7%
